Source: PubChem BioAssay AID687001 (Broad Institute, 2013)
Potency and affinity values are given separately.

These compounds were tested against Protein S100-A4 (Homo sapiens) (UniProt P26447) (assay: human S100A4 peptide interaction inhibition curves – biochemical, fluorescence polarization, cherry-picked hits, dose response (AID 687001;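 also: 0% = DMSO neutral control wells and -100% = TFP positive control wells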)). Conditions: FP, S100A4/TAMRA-myosin IIA peptide binding; series mostly up to 11 µM; activity change, negative = inhibition: at the top concentration;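 active = signal-lowering compounds whose fitted half-maximal concentration is at or below twice the top tested dose in every run; inconclusive = runs disagree, flat 30 to 70% inhibition, or poor curve fit; inactive = the rest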.
Protein S100-A4 (Homo sapiens), sequence (P26447 whole entry, looked up): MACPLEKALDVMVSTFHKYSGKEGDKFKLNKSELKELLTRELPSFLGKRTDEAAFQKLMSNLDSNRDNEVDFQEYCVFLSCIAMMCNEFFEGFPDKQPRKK

Activity change, negative = inhibition, inactive:
COc1ccccc1NC(=O)N1CC(=O)N2[C@H](CO)[C@H](c3ccc(-c4ccc(F)cc4)cc3)[C@@H]2C1 6.59%
CC(NC(=O)COc1ccc(Br)cc1)C(=O)O (centres undefined) -4.84%
CC[C@]12c3[nH]c4ccc(Cl)cc4c3CCN1C(=O)[C@@H](CC(=O)NCCCn1ccnc1)C[C@@H]2C(=O)N1CCN(C(=O)c2ccco2)CC1 1.58%
C[C@H]1CN([C@@H](C)CO)C(=O)c2cc(NC(=O)CCCCCC(=O)Nc3ccccc3N)ccc2O[C@H]1CN(C)S(=O)(=O)c1cccs1 7.67%
CCCNC(=O)Nc1ccc2c(c1)C(=O)N(C)C[C@@H](OC)[C@@H](C)CN[C@@H](C)CO2 -0.641%
Cn1cnc(S(=O)(=O)N2C[C@H](O)COC[C@@H]3O[C@H](CC(=O)NC4CCCC4)CC[C@H]32)c1 1.12%
CCCC(=O)Nc1ccc2c(c1)OC[C@H](C)N(CCC(F)(F)F)C[C@H](C)[C@@H](OC)CN(C)C2=O 2.5%
CC(C)NC(=O)COc1coc(CN2CCN(c3ccccc3)CC2)cc1=O -3.46%
Cc1cccc2c(CC(=O)Nc3ccccc3)noc12 -11.4%
O=C(CC1C[C@H](C(=O)N2CCCCC2)[C@@]2(CCc3ccccc3)c3[nH]c4ccccc4c3CCN2C1=O)NCCC1=CCCCC1 (some centres undefined) -5.01%
COCCN(C(=O)CSc1nc2ccc(OC)cc2[nH]1)c1c(N)n(Cc2ccccc2)c(=O)[nH]c1=O -0.187%
COCC(=O)N1[C@@H](C#N)[C@H](c2ccc(-c3cccc(F)c3)cc2)[C@@H]1CO 1.65%
COc1ccc(OCC(=O)N2CCN(S(=O)(=O)c3ccc(Cl)s3)CC2)cc1 -2.66%
C[C@H]1CCCCO[C@H](CN(C)C(=O)c2ccccc2)[C@@H](C)CN([C@@H](C)CO)C(=O)c2cc(NC(=O)NC3CCCCC3)ccc2O1 4.76%
O=C(COC(=O)/C=C/c1ccc(Br)o1)Nc1ccc2[nH]c(=O)[nH]c2c1 1.75%
Cc1ccc(S(=O)(=O)NCC[C@@H]2CC[C@H](NC(=O)Nc3cccc(F)c3)[C@@H](CO)O2)cc1 0.251%
Cn1cnc(CCNC(=O)C[C@H]2CC[C@H]3[C@@H](COC[C@@H](O)CN3C(=O)C3CC3)O2)c1 -2.99%
O=C(Nc1ccccc1F)N[C@@H]1CC[C@H](CCNC(=O)C2CCCCC2)O[C@H]1CO 9.26%
O=C(C[C@@H]1CC[C@@H](NC(=O)CC2CC2)[C@H](CO)O1)NCc1ccc(Cl)cc1 3.57%
COc1ccc(C(C)(O)c2nc(-c3cccs3)cs2)cc1 (centres undefined) -1.36%
O=C(C[C@@H]1CC[C@@H](NC(=O)Cc2cccnc2)[C@H](CO)O1)Nc1ccc(-c2ccccc2)cc1 0.256%
CC(C)C#Cc1ccc2c(c1)O[C@@H](CN(C)C(=O)NC(C)C)[C@H](C)CN([C@H](C)CO)S2(=O)=O 0.298%
CCOc1ccc(NC(=O)CN(C)C(=O)c2cccc3ccccc23)cc1OCC -1.35%
COc1ccc(OC)c(NC(=O)CSc2nnc(CNC(=O)c3cc(OC)c(OC)c(OC)c3)o2)c1 -5.15%
CN(C)CC(=O)N[C@H]1CC[C@@H](CC(=O)NCc2ccc(Cl)cc2)O[C@@H]1CO -2.55%
CC(C)c1ccc(/C=C(\NC(=O)c2ccccc2)C(=O)NCCCn2ccnc2)cc1 -3.44%
Cc1[nH][nH]c(=O)c1C(c1cc(Br)ccc1O)c1c(C)[nH][nH]c1=O -4.58%
COc1ccc2c3c([nH]c2c1)[C@H](CO)N(S(C)(=O)=O)CC31CN(CC2CCOCC2)C1 15.9%
COc1ccc2c(c1)C=CC1(O2)N(CCO)c2ccccc2C1(C)C (centres undefined) 112%
CC(OC(=O)CSCC(=O)Nc1ccc(Cl)cc1)C(=O)N(C)Cc1ccccc1 (centres undefined) -2.64%
O=C(/C=C/c1cc(Br)ccc1F)OCC(=O)N1CCOCC1 -5.43%
Cc1ccc(S(=O)(=O)N(C)C[C@H]2OCCCC[C@@H](C)Oc3ccc(NS(=O)(=O)c4c(C)noc4C)cc3C(=O)N([C@@H](C)CO)C[C@H]2C)cc1 33.5%
CCNC(=O)C[C@@H]1CC[C@@H](NS(=O)(=O)c2ccc(F)cc2)[C@H](CO)O1 -4.28%
COc1ccc2[nH]c3c(c2c1)CCN1C(=O)N([C@@H](C)C(=O)NCc2ccccc2)C(=O)[C@]31C 8.69%
O=C(Nc1ccccc1F)N1CC(=O)N2[C@H](CO)[C@@H](c3ccc(-c4ccccc4)cc3)[C@H]2C1 3.36%
O=C(CN1C(=O)CCS(=O)(=O)c2ccccc21)Nc1ccc(F)cc1 -4.04%
CC(C)C#Cc1ccc([C@H]2[C@@H](CO)N(C(=O)c3cccc(F)c3)[C@H]2C#N)cc1 1.73%
COc1ccccc1S(=O)(=O)N[C@H]1CC[C@H](CC(=O)N2CCN(C)CC2)O[C@@H]1CO 4.28%
CO[C@H]1CN(C)C(=O)c2ccc(NS(=O)(=O)c3ccccc3)cc2OC[C@H](C)N(Cc2cccnc2)C[C@@H]1C 0.753%
